# Data from PubChem BioAssay (NCI).
# Compounds without any hit were thinned out: in the full panel of roughly 83,000, 20% have a hit.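 Compound tested at a single concentration for 48 hours in 96-well plates; a percent growth value below 10 was scored as active.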 Calls of active or inactive are those of the source.
# System: HL-60(TB) leukemia
# Experiment: NCI-60 one-dose screen, 48 h (100 = growth as untreated, 0 = no growth, -100 = all killed)
# Conditions: 10 µM unless noted
row,SMILES,growth
1,COC(=O)[C@H](C(C)C)n1c(=O)c2cc(OC)c(OC)cc2c2cnc3[nH]ccc3c21,16.1% (inactive)
2,CC(C)n1nc(C#Cc2cccc(NC(=O)c3cccc(C(F)(F)F)c3)c2)c2c(N)ncnc21,-18.9% (active)
3,O=S(=O)(O)C(Nc1ccccc1)c1ccccc1 (stereo not given),87.2% (inactive)
4,CN(Cc1cnc2nc(N)nc(N)c2n1)c1ccc(C(=O)N[C@@H](CCc2nn[nH]n2)c2nn[nH]n2)cc1,31.9% (inactive)
5,COc1ccc(/C=C/c2n[nH]c3ccc(N4CCOC4=O)cc23)cc1,-27.5% (active)
6,CN(C[C@@H]1COCCO1)S(=O)(=O)Nc1ccc2ccc3ncc(-c4cnn(C)c4)cc3c(=O)c2c1,48.1% (inactive)
7,N#CC1=C(N2CCOCC2)NC2c3ccccc3Sc3ccccc3N2C1=N (stereo not given),89.8% (inactive)
8,CC1OC(Oc2c(-c3ccc(O)c(O)c3)oc3cc(O)cc(O)c3c2=O)C(O)C(O)C1O (stereo not given),106% (inactive)
9,NNC(=S)N1N=C(c2cc3ccccc3o2)CC1c1c[nH]c2ccccc12 (stereo not given),21.7% (inactive)
10,C=C1C(=O)O[C@H]2[C@H]1CC/C(Cn1cc(-c3ccsc3)nn1)=C\CC[C@@]1(C)O[C@@H]21,-23.5% (active)
11,C#CCOc1ccc(C2=NN(CCCC)C3N=C(Cl)c4ncn(CCCC)c4N23)cc1OCC#C (stereo not given),99.4% (inactive)
12,O=C(O)/C=C\C(=O)N1C/C(=C\c2ccccc2Cl)C(=O)/C(=C/c2ccccc2Cl)C1,-3.51% (active)
13,COc1ccc2c(c1)C(=O)/C(=C/c1cccc(OCC(=O)c3ccccc3)c1)CC2,46.5% (inactive)
14,O=c1c2cc(F)ccc2sc2c(NCCCNCCO)nc3ccccc3c12,6.49% (active)
15,CCN(CC)c1cc(/C=C/c2ccc(OC)c(OC)c2)nc2cc(F)c(F)cc12,112% (inactive)
16,COc1ccc(C2C3=C(COC3=O)N(CCO)c3cc4c(cc32)OCCO4)cc1OC (stereo not given),6.34% (active)
17,FC(F)(F)c1cc(N2CCCCC2)nc(NCCCNc2ccnc3cc(Cl)ccc23)n1,42.1% (inactive)
18,CCC(=O)Oc1ccc(/C=N/NC(N)=S)nc1,19.9% (inactive)
19,Cc1nc2cc(Nc3nc(Nc4ccc(F)cc4)nc(N4CCN(C)CC4)n3)ccc2n1Cc1ccccc1,-56.9% (active)
20,CC1=C2CC/C(C)=C/CC[C@]3(C)O[C@H]3CC/C(C)=C/[C@H]2OC1,86.5% (inactive)

row,SMILES,growth
1,O=[N+]([O-])c1cc2c(cc1Br)C1C(C3C2C(Cl)(Cl)C(Cl)=C(Cl)C3(Cl)Cl)C(Cl)(Cl)C(Cl)=C(Cl)C1(Cl)Cl (stereo not given),110% (inactive)
2,Cc1csc(NC(=O)c2sc3nc(-c4cccs4)ccc3c2N)n1,105% (inactive)
3,CCN(CC)CCN1C(=O)c2cccc3c(-c4ccc5c(c4)ncn5C4CCCCC4)ccc(c23)C1=O,-15.2% (active)
4,COc1ccccc1NC(=O)COc1ccc(/C=C2/Oc3cc4occc4c(OC)c3C2=O)cc1OC,87.5% (inactive)
5,CCCCC(=O)OC1CCCCC1C (stereo not given),117% (inactive)
6,C=C(C)[C@@H]1CC[C@]2(C(=O)O)CC[C@]3(C)[C@H](CC[C@@H]4[C@@]5(C)C[C@@H](CC#Cc6ccc(Cl)cc6)C(=O)C(C)(C)[C@@H]5CC[C@]43C)[C@@H]12,22.2% (inactive)
7,CCOC(=O)/C(=C/c1ccc([N+](=O)[O-])cc1)C(=O)c1ccccc1,-20.8% (active)
8,CCNCCNc1cc(C2CCCCC2)c(C#N)c2nc3ccccc3n12,-62.4% (active)
9,CC(C)CC1NC(C)(C)CO1 (stereo not given),133% (inactive)
10,COc1ccc(N2CCN(S(=O)(=O)c3oc(-c4ccccc4)nc3C#N)CC2)cc1,50.5% (inactive)
11,NS(=O)(=O)c1ccc(-n2ncc3c(SCc4ccccc4)ncnc32)cc1,88.1% (inactive)
12,O=[N+]([O-])c1ccc(-c2ncc(-c3ccc(Br)cc3)o2)cc1,76.6% (inactive)
13,COc1cccc(CCC(=O)c2cc3c(N)c(C(=O)Nc4ccccc4)sc3nc2C)c1,6.59% (active)
14,Cn1ccc(=O)c(C(=O)Nc2nsc3ccc([N+](=O)[O-])cc23)c1,54.9% (inactive)
15,CCN(CC)CCOc1ccc(/C(=C(\Cl)c2ccccc2)c2ccccc2)cc1,75.9% (inactive)
16,NN=C(c1ccc(Cl)cc1)c1ccc(Cl)cc1,131% (inactive)
17,CC(C)(C)OC(=O)N1C/C(=C\c2ccccc2)C(=O)/C(=C/c2ccccc2)C1,99.6% (inactive)
18,COc1ccc(-n2ncc3c4nc(OC)c(S(=O)(=O)c5ccccc5)cc4ccc32)cc1,107% (inactive)
19,C[n+]1c2ccccc2c(Nc2ccc(N3CCCCC3)cc2)c2[nH]c3ccccc3c21,-55.6% (active)
20,C[C@H]1[C@H](OC(=O)CCC(=O)O)O[C@@H]2O[C@]3(C)CC[C@H]4[C@H](C)CC[C@@H]1[C@@]24OO3,-30.5% (active)
